Screening results: PubChem, The Scripps Research Institute Molecular Screening Center
hgDAF-12 ag: hgDAF-12 agonism, primary luciferase screen. HEK293 GAL4-hgDAF12 UAS-luciferase reporter, agonist luminescence; normalized to butyrate control. activation, % at 6.8 µM. 1.8% of 370,000 active. AID 687014;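 active = activation above a cutoff set at the mean of all screened compounds plus 3 SD, cut at about 10% in these data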;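 also: 0% = DMSO wells and 100% = sodium butyrate wells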
ssDAF-12 act: activates DAF-12 receptor from parasite S. stercoralis; 1% of 370,000 active; AID 652126; HEK293 ssDAF-12/GRIP1 lit1-tk-luc reporter, luminescence; % of 3 µM dafachronic acid response; activation, % at 6.8 µM;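 active = activation above the mean over all tested compounds plus 3 SD, cut at about 0.9% in these data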;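 also: 0% = DMSO-only wells and 100% = 3 µM delta7-dafachronic acid wells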
hcDAF12 agonist: activates DAF-12 receptor from parasite H. contortus; HEK293 hcDAF-12 lit1-tk-luc reporter, luminescence; 0% DMSO, 100% Δ7-dafachronic acid; activation, % at 6.8 µM; 1.4% of 370,000 active; AID 652067;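 active = activation above the mean of all tested compounds plus 3 SD, cut at about 5.5% in these data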;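 also: 100% = response to 3 µM Δ7-dafachronic acid high control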
DAX1 inh-1: inhibits human nuclear receptor DAX1 | inhibition, % at 6.75 µM | P51843 | 0.99% of 340,000 active | AID 504766 | HEK293 Gal4-DAX1 luciferase reporter, luminescence;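 active = inhibition above the mean over all tested compounds plus 3 SD, cut at about 4.2% in these data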;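 also: 0% = DAX1-transfected cells with DMSO and 100% = empty-vector control cells with DMSO; inhibition shows as a rise in luminescence from relieved DAX1 repression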
DAX1 inh-2: blocks DAX1 repression of SF-1 activated StAR promoter; HEK293T StAR-luciferase reporter, SF-1/DAX-1 repression relief; inhibition, % at 6.8 µM; 1.1% of 370,000 active;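 active = inhibition above the mean over all tested compounds plus 3 SD, cut at about 3.6% in these data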;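 also: 0% = DAX-1 cells with DMSO and 100% = cells lacking DAX-1 with DMSO; higher inhibition means more luminescence from relief of DAX-1 repression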
LXRb hcDAF ctr: LXR-beta agonism as hcDAF-12 counter-screen. shares compounds with hcDAF12 agonist. HEK293 Gal4-LXR tk-luc reporter, luminescence, 24 h; normalized: DMSO 0%, positive control 100%. activation, % at 6.8 µM. 3,400 tested, under 10 active. AID 743027;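 active = mean percent activation of the reporter above a cutoff set as the average over tested compounds plus their standard deviation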
Target sequence (P55055 whole entry, looked up, the tested form may be a part): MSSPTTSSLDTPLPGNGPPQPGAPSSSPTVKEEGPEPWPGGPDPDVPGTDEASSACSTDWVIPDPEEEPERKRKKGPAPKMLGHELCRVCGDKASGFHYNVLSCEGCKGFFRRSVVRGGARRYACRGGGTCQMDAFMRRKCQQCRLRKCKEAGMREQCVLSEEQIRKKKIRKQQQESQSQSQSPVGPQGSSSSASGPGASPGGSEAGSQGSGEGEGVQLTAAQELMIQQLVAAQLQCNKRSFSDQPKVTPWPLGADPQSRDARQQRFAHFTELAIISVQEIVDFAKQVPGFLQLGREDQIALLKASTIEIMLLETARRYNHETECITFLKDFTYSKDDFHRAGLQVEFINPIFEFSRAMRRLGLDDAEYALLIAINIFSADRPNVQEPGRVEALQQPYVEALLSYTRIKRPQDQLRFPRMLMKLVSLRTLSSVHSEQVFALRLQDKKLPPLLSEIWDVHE
hcDAF12 ag: confirmation of H. contortus DAF-12 agonists; shares compounds with hcDAF12 agonist; 61% of 3,400 active; activation, % at 6.8 µM; HEK293 hcDAF-12 lit1-tk-luc reporter, luminescence; % of Δ7-dafachronic acid response;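 active = mean activation across triplicate tests above the threshold derived from the earlier primary screen, cut at about 5.5% in these data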;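 also: 0% = DMSO only wells and 100% = 3 µM Δ7-dafachronic acid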
Starred values were filed as active, the others as inactive; . = no result shown. Rows were chosen to be rich in hits. Some 4.1% of all compounds tested hit in one or more screens of this group.

SMILES	hgDAF-12 ag	ssDAF-12 act	hcDAF12 agonist	DAX1 inh-1	DAX1 inh-2	LXRb hcDAF ctr	hcDAF12 ag
COc1ccccc1NC(=O)/C=C\C(=O)O	0	0	7.3*	-1	0	0	0
Fc1ccc(OCc2nnc(-c3ccccc3Br)o2)c(Cl)c1	11*	0	7.1*	1	1	1	3
COc1ccc(CC(=O)O/N=C(\N)c2ccc(C)cc2)cc1	5	1.6*	7.7*	2	0	0	8.5*
COC(=O)c1cn(-c2nc3ccccc3s2)nn1	0	0	7.8*	.	0	0	3
COc1ccc(/C=C/S(=O)(=O)NCCc2ccccc2)c(CNC(=O)OC(C)(C)C)c1	4	-1	-2	.	-1	.	.
CC1CCCCN1CCCNC(=O)c1ccc(N2CCCC2=O)cc1 (stereo not given)	2	-1	8.6*	1	1	0	0
Cc1cc(NC(=S)NC(=O)C2CC2)ccc1Br	10	0	8.8*	4.9*	1	0	6.3*
CN1c2ccsc2/C(=N/Nc2ccc(F)cc2)CS1(=O)=O	9	4.7*	7.1*	5.9*	2	1	9.1*
COc1cccc(C(=O)NCC2CCN(C(=O)C(=O)c3cc4ccccc4o3)CC2)c1	0	-1	-2	.	1	.	.
Cc1cc(C)c2c(N)c(C(=O)c3ccccc3)oc2n1	0	-1	0	1	-1	.	.
O=C1NCCCC1C(=O)N1CCCCC1 (stereo not given)	1	-1	-1	3	0	.	.
O=c1cc[nH]c2c(Cl)cccc12	4	0	7.2*	1	1	0	5.7*
COC(=O)C(C)Nc1cccc(Br)c1 (stereo not given)	-1	-2	0	0	0	.	.
Cc1nnc(NC(=O)c2cc(-c3ccco3)nc3ccccc23)s1	-1	0	0	1	-1	.	.
CC1CC(C)CN(C(=O)CSCC(=O)Nc2nc(-c3cccs3)cs2)C1 (stereo not given)	7	1	8.2*	0	1	0	5
Cc1cc(-c2ccccc2)nc2oc(C(=O)NN)c(N)c12	-1	1.2*	6.6*	0	-1	0	4
O=C(CSc1nnc(-c2cccnc2)n1-c1ccccc1)Nc1cccc2ccccc12	-2	-2	-1	.	-1	.	.
N#CC(C#N)=Cc1cc2ccccc2nc1N1CCCCC1	1	0	7.1*	0	0	0	1
COc1ccc(Cc2c(-c3cccc(Cl)c3)nc3cc(C)c(Br)c(C)n23)c(C)c1	4	2.0*	6.9*	.	0	0	5
O=C1Nc2ccccc2/C1=C/c1cnc(-c2ccccc2)[nH]1	5	1.2*	9.7*	4.7*	1	1	9.8*
COc1ccc(CN2C[C@@]3(O)CC[C@@H](O)[C@@H](OC)[C@@H]3[C@@](C)(O)[C@@H]2CC=C(C)C)cc1	4	-1	-1	.	1	.	.
CN(c1cccnc1)c1ccc(NC(=O)Cc2c[nH]c3ccccc23)cc1-c1ccc(C(C)(C)C)cc1	2	0	3	.	-1	.	.
CCOC(=O)N=Nc1c(O)n(C)c2ccccc12	5	0	7.3*	-1	0	0	2
COc1ccc(C=Nn2c(-c3n[nH]c4c3CCC4)n[nH]c2=S)cc1OCc1ccccc1	-2	-2	-2	.	0	.	.
Nc1cc(-c2ccc(Cl)cc2)nn1-c1ccccc1	9	-1	2	2	1	.	.
Cn1nc(-c2ccccc2)c2nc3ccccc3nc21	3	1	6.8*	0	0	0	6.1*
Cc1nc(Nc2ccncc2)c2oc3ccccc3c2n1	4	-1	0	0	0	.	.
C[C@@H]1/C=C/CC(=O)N[C@H](c2ccc3ccccc3c2)[C@H](C)/C=C/CC(=O)N[C@@H]1c1ccc2ccccc2c1	0	-1	8.7*	.	-1	0	2
Cc1cc2oc3c(c(=O)c2cc1C)C(c1ccc(F)cc1)N(CCCN1CCOCC1)C3=O (stereo not given)	0	-1	-1	1	-1	.	.
